Screening results from PubChem BioAssay.
Most compounds without a hit are left out; they make up all but 19% or so of the library.
TDP1 cell noCPT = qHTS for Inhibitors of human tyrosyl-DNA phosphodiesterase 1 (TDP1): qHTS in cells in absence of CPT; DT40 Tdp1-/- hTDP1 cells, no CPT, ATP luminescence, 48 h; Potency, µM (doses to about 46.2 µM), for the others: at the top dose activity change, negative = growth inhibition, actives largely listed as inhibitors; 420,000 tested, 15% active; AID 686978, 2013; note: nearly all actives have a fitted effect of over 55% in size
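Compound effects on proliferation are scored in DT40 Tdp1-/-;hTDP1 cells in the absence of CPT. ATP levels (CellTiter-Glo luminescence) are recorded after a ≥48 hr, 37 °C incubation.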
TDP1 cell CPT = growth inhibition of DT40 Tdp1-/-;hTDP1 cells with camptothecin (screen for TDP1 inhibitors). AID 686979. 420,000 tested, 12% active. Potency, µM (top dose mostly 46.2 µM), for the others: at the top dose activity change, negative = growth inhibition, usual class: inhibitors. chicken DT40 Tdp1-/-;hTDP1 cells + 20 nM CPT, ATP luminescence, 48 h; note: nearly all actives have a fitted effect of over 55% in size
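Chicken DT40 Tdp1-/- cells complemented with human TDP1, 400 cells/well, exposed to compounds plus 20 nM camptothecin for at least 48 h at 37 C; viability read as ATP content by CellTiter-Glo luminescence.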
HT1080 IDH1KD tx = kills HT-1080 cells with IDH1 knockdown. HT-1080 IDH1 knockdown viability, ATP luminescence, 48 h. Potency, µM (series often up to 46.1 µM), for inactives: top-dose activity, negative = toxicity, usual class: cytotoxic. 360,000 tested, 2% active;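 note: 0% = DMSO wells and -100% = cell-free medium wells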
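HT-1080-IDH1KD cells (IDH1 knocked down), 750/well in RPMI with 5% FBS, treated with compound 48 h at 37 degrees C. Viability by CellTiter-Glo luminescence, normalised to DMSO and no-cell wells; concentration-response curves classed.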
KB-3-1 tox = KB-3-1 parental cell cytotoxicity; Potency, µM (series often up to 46.1 µM), hits mostly cytotoxic; KB-3-1 viability, CellTiter-Glo ATP luminescence, 72 h; 400,000 tested, 1.4% active; note: nearly all actives have a fitted effect of over 60% in size
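Using CellTiter-Glo luminescence, growth of non-resistant KB-3-1 adenocarcinoma cells is assessed 72 h after pin-tool compound addition at 37 °C. Normalized responses across the concentration series yield fitted curves.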
KB-V1 MDR tox = KB-V1 MDR subline cytotoxicity. Potency, µM (top dose mostly 46.1 µM), most hits filed as cytotoxic. 400,000 tested, 3.4% active. AID 1347076. KB-V1 MDR cells viability, CellTiter-Glo, 72 h; note: nearly all actives have a fitted effect of over 60% in size
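KB-V1, DMEM (no phenol red) + 10% FBS; cpd pin-transferred, titration series; 72 h, 37 degrees C; CellTiter-Glo, luminescence. Data normalized, curve-fit.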
HT1080-NT tox = kills 2HG-producing HT-1080-NT fibrosarcoma cells; HT-1080-NT fibrosarcoma viability, CellTiter-Glo ATP luminescence, 48 h; Potency, µM (series often up to 46.1 µM), without a hit: at the highest dose activity, negative = less viability, usual class: cytotoxic; 360,000 tested, 1.6% active; AID 686970;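 note: NT is the 2HG producing partner of a matched IDH1 knockdown line; 0% = DMSO-treated cells and -100% = media-only wells without cells; nearly all actives have a fitted effect of over 55% in size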
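HT-1080-NT fibrosarcoma cells (2HG-overproducing), 750 cells/well in RPMI with 5% FBS, dosed after 2 h and incubated 48 h at 37C. CellTiter-Glo luminescence normalized to DMSO and no-cell wells; concentration-response curves fitted and classed.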
Active calls of the source: *; i = inactive; ? = inconclusive; . = not tested or not shown; [ ] = remark or other dose. Calls come from the whole dose curve; as a rule, active = well fitted curve in the direction sought with a large enough effect; inconclusive = small, poorly fitted or top-dose-only effect, or another doubt; inactive = no such curve, though single readings can be large; an effect the other way counts as inactive or inconclusive. Unless noted, % is set by controls: 0 for no effect and ±100 for the full control effect; potency is the fitted concentration of half-maximal effect.

SMILES	TDP1 cell noCPT	TDP1 cell CPT	HT1080 IDH1KD tx	KB-3-1 tox	KB-V1 MDR tox	HT1080-NT tox
COc1ccc(NC(=O)N2CCN(C(=O)C3CCCO3)CC2)cc1 (centres undefined)	0.2%	11.2%	9.2%	i	i	0.2%
COc1ccc(N2CCN(CCCNC(=O)C3(S(=O)(=O)c4ccc(Cl)cc4)CC3)CC2)cc1	?	-27.9%	4.7%	i	9.2µM*	2.0%
CC1=C(c2ccc(C)cc2)S(=O)(=O)NC1=NCCCN1CCN(c2ccccc2F)CC1	16.4µM*	?	.	i	i	.
Cc1ccc(NC(=O)C(=O)NN=C2CCCC2)cc1C	-20.9%	1.6%	4.6%	i	i	2.9%
Cc1ccc(C(=O)Nc2nc(-c3ccc4c(c3)OCCO4)cs2)o1	?	?	9.2%	i	i	-4.4%
OC1(Cc2cc(-c3ccccc3)no2)CCN(CCCc2ccccc2)CC1	?	?	3.1%	i	i	-0.5%
O=S(=O)(c1ccccc1)N1CCCC1c1cccs1 (centres undefined)	11.6µM*	?	-11.1%	i	i	0.3%
COCCCNC(=O)CCCn1c(SCC(=O)c2ccc(Br)cc2)nc2c(sc3ccccc32)c1=O	?	?	.	i	i	.
Cc1cn2c(=O)cc(COc3ccc(NC(=O)c4ccccc4C)cc3)nc2s1	-4.8%	-10.0%	.	i	i	.
CSc1nnc(-c2sc3cc(C(F)(F)F)cnc3c2-c2ccccc2)n1C	16.4µM*	4.61µM*	-27.1%[9.24 µM]	6.51µM*	3.66µM*	?
CC(C)CC1C(=O)N(Cc2cn(CCC3OCCCO3)nn2)CCS(=O)(=O)N1Cc1ccc(-c2cccc(N(C)C)c2)cc1 (centres undefined)	10.2%	11.0%	2.0%	i	i	2.5%
Cn1ncc2c(N3CCN(c4cccc(Cl)c4)CC3)ncnc21	5.8µM*	?	.	.	.	.
COc1cccc(N=NC2C(=O)N(C(N)=S)N=C2C)c1 (centres undefined)	-27.0%	9.1%	-5.9%	i	i	25.9µM*
O=C1CCCc2ccccc2N1Cc1ccc(F)cc1	?	11.6µM*	0.9%	i	i	-10.1%
CCCCCC(=O)Nc1cccc(C2=NOC3(C2)C[C@@H](C(N)=O)N(C(=O)CC(c2ccccc2)c2ccccc2)C3)c1 (some centres undefined)	?	23.1µM*	?	16.4µM*	i	-21.7%
COC(=O)c1cc(=O)nc(NN=C2CCCCC2)s1	0.6%	1.1%	14.6%	i	i	-2.7%
COc1ccc(N2CSC(=S)N(c3ccc(OC)cc3)C2)cc1	14.6µM*	16.4µM*	?	i	i	-28.7%
CCOC(=O)c1[nH]c(C)c(CCC(=O)NCc2ccc(OCC)cc2)c1C	-27.2%	-10.1%	.	i	i	.
O=C(CCCn1c(SCc2cccc([N+](=O)[O-])c2)nc2ccccc2c1=O)NCC1CCCO1 (centres undefined)	23.1µM*	?	?	i	i	?
O=C(O)c1ccc(OCCN2CCCC2=O)cc1	-6.6%	5.8%	20.9%	i	i	20.9%
CCNc1cc2c(cc1O)CCC1C2CCC2(C)C(O)CCC12 (centres undefined)	23.1µM*	7.31µM*	-11.0%	?	?	-9.3%
CC(C)CC1Nc2ncnc(N3CCCCC3)c2N(Cc2ccc(Br)cc2)C1=O (centres undefined)	16.4µM*	?	-29.2%	?	?	-20.9%
CCn1c(COc2cccc(C)c2)nnc1SCC(=O)Nc1cccc(C(=O)OC)c1	?	?	-6.8%	i	i	-8.6%
Cc1cccc(CC(=O)Nc2ccc3nc(N4CCC(C)CC4)cc(C)c3c2)c1	14.6µM*	20.6µM*	.	i	i	.
Fc1ccc2c(c1)c1n[nH]c(=S)nc1n2CCc1ccccc1	?	?	-10.3%	?	i	-4.6%
SMILES	TDP1 cell noCPT	TDP1 cell CPT	HT1080 IDH1KD tx	KB-3-1 tox	KB-V1 MDR tox	HT1080-NT tox
CCc1ccccc1N(C)C(=O)c1cnc(N2CCOCC2)c2ccccc12	-72.3%	?	.	i	i	.
COc1cc(/C=C/c2cccc[n+]2C)ccc1OCC(=O)Nc1ccccc1	-19.9%	-30.8%	11.5%	i	i	9.8%
CCc1ccc2[nH]c(=O)c(CN(CCCN3CCOCC3)C(=O)Nc3ccc(F)cc3)cc2c1	13µM*	?	?	?	i	?
CNc1ccc(/C=C/C(=O)c2cccc3ccccc23)cc1[N+](=O)[O-]	16.4µM*	16.4µM*	1.4%	?	14.6µM*	14.7%
CN(Cc1ccccc1)S(=O)(=O)c1ccc(Cl)c(C(=O)N2CCC2)c1	?	?	-1.5%	i	16.4µM*	-2.9%
Nc1sccc1C(=O)N1CCN(c2ccccc2)CC1	16.4µM*	18.4µM*	-0.2%	i	i	-9.5%
CC1=NNC(=O)/C1=C\c1cn(-c2ccccc2)nc1-c1ccc(Cl)cc1	5.17µM*	5.17µM*	5.8µM*	25.9µM*	16.4µM*	7.31µM*
CC1(c2ccc3c(c2)OCCO3)NC(=O)N(CC(=O)Nc2ccccc2F)C1=O (centres undefined)	-16.0%	12.7%	-0.8%	i	i	-5.4%
Cc1ccc(Cl)cc1NCc1nnc2n1CCCCC2	4.0%	-0.9%	.	i	i	.
Cc1ccc(N2CCN(CC(O)COc3cccc4ccccc34)CC2)cc1 (centres undefined)	?	?	-6.0%	i	i	2.2%
CCOC(=O)C1CCCN(C(=O)c2ccc(OC)c(OC)c2)CC1 (centres undefined)	-7.1%	-9.2%	3.6%	i	i	28.2%
O=C(C1CCCN(c2ncnc3c2nc2n3CCCCC2)C1)N1CCN(c2ccc(Cl)cc2)CC1 (centres undefined)	?	?	?	16.4µM*	i	?
OC[C@H]1O[C@@](CO)(O[C@H]2O[C@H](CO)[C@@H](O)[C@H](O)[C@H]2O)[C@@H](O)[C@@H]1O	0.0%	6.0%	.	.	.	.
Cc1ccccc1-c1nc(CS(=O)(=O)CC(=O)NCCc2ccccc2)c(C)o1	-25.7%	?	-3.1%	i	i	-2.1%
